An excerpt weighted towards active compounds, which were near 1.7% of everything screened.
GLP1R ag: qHTS of GLP-1 Receptor Agonists | 380,000 compounds, 0.007% hits | Potency, µM (titrated, usually from 45.6 µM), without a hit: at the top dose activation, hits mostly activators | HEK293 GLP-1R CRE-luciferase, luminescence, 4-6 h; cells express a hypersensitive GLP-1R form | Glucagon-like peptide 1 receptor (Homo sapiens), P43220; further: % of control where 0% means no effect
Target sequence (P43220 whole entry, looked up): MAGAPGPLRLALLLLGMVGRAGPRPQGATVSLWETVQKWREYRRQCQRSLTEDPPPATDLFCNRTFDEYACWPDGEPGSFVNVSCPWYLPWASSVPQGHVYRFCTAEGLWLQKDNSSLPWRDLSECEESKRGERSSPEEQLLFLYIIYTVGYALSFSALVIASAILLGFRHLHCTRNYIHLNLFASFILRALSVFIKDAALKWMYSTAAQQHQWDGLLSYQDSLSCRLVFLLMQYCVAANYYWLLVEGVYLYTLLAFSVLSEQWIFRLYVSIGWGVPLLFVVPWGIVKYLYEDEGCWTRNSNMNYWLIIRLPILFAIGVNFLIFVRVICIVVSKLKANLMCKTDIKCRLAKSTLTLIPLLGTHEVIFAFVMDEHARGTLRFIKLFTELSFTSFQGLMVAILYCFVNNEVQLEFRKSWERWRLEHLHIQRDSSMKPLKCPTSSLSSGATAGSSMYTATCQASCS
GLP1R cytotox: qHTS of GLP-1 Receptor Inverse Agonists: Cytotox Screen; HEK293 cAMP-luciferase reporter cells, luminescence, 24 h; AID 624418, 2012; Potency, µM (top dose mostly 38.3 µM), inactives show at the highest dose activity change, negative = inhibition, most hits filed as inhibitors; 410,000 compounds, 0.13% hits;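 further: loss of luciferase light is scored as toxicity; on the % scale 0 is the no-effect control and ±100 the full control effect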
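Seeding density was 200 cells/uL; after overnight-length (12 h) culture, 23 nL compounds went on for 24 h at 37 °C. Readout used a luciferase detection reagent, luminescence taken after 12 min at room temperature.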
GLP-1R inv ag: qHTS of GLP-1 Receptor Inverse Agonists (Inhibition Mode); Glucagon-like peptide 1 receptor (Homo sapiens), P43220; HEK293 GLP-1R CRE-luciferase, luminescence, 24 h; GLP-1R form is constitutively active; Potency, µM (series often up to 38.3 µM), inactives show at the highest dose activity change, negative = inhibition, usual class: inhibitors; 410,000 compounds, 1.6% hits; AID 624417, 2012; further: on the % scale 0 is the no-effect control and ±100 the full control effect; nearly all actives have a fitted effect of over 55% in size
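Luminescence readout: a drop in cAMP-driven luciferase signal flags inverse agonism at a constitutively active GLP-1R stably expressed in HEK293. Compound exposure lasted 24 hr at 37 deg C, 5% CO2.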
PTHR1 ag: qHTS for PTHR1 Agonists: Primary Screen | 410,000 compounds, 0.075% hits | Parathyroid hormone/parathyroid hormone-related peptide receptor (Homo sapiens), Q03431 | Potency, µM (doses to about 115 µM), without a hit: at the top dose activation, actives largely listed as activators | HEK293 GP2 PTHR1 cells, GloSensor cAMP luminescence, 1 h; further: nearly all actives have a fitted effect of over 55% in size
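HEK-293-derived GP2 cells expressing PTHR1 and a GloSensor cAMP reporter, 3,000/well, plated overnight, given luciferin plus IBMX (each 0.5 mM as added) for 1 h at 37 °C, then compound for 1 h at 37 °C. Luminescence was read after 15 min at room temperature.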
An asterisk follows results filed as active; i = inactive; ? = inconclusive; / = no result shown; [ ] = another dose, or the depositor's remark. The call rests on the fitted dose curve; in most records, active means well fitted curve in the direction sought with a large enough effect; inconclusive means small, poorly fitted or top-dose-only effect, or another doubt; inactive means no such curve, though single readings can be large; an effect the other way counts as inactive or inconclusive. Potency means the concentration at half of the fitted maximal effect.

SMILES	GLP1R ag	GLP1R cytotox	GLP-1R inv ag	PTHR1 ag
Cc1cc(N2CCC(C)CC2)nc(-n2nc(C)cc2C)n1	11%	0.79µM*	?	-9%
O=C1CN(C(=O)c2ccc(Br)o2)C(c2ccccc2)c2cc(Br)ccc2N1 (configuration not stated)	-4%	-19%	7.1µM*	-34%
COc1ccc(/C=C2\OC(=O)c3c(OC)cccc32)cc1OC	5µM*	389%	208%	-15%[57.5 µM]
Cc1ccc(S(=O)(=O)Nc2cccc(C(=O)NCC3(N4CCCCC4)CCCCC3)c2)cc1F	14%	-27%	11µM*	i
Cc1ccc(C(C)C)c(OCC(=O)Nc2ccc3c(c2)nc(CCN2CCCCC2)n3C)c1	17%	-16%	8.9µM*	-4%
COc1ccc(CNC(=O)c2cc3c(=O)n(Cc4cccnc4)ccc3nc2C)cc1	/	2%	1%	-5%
COc1ccc(C(CC(=O)Nc2ccc(C)cn2)N2Cc3ccccc3C2=O)cc1OC (configuration not stated)	8%	-11%	46%	5%
CCOC(=O)c1ccc(NC(=O)c2cccc3c(=O)c4c([nH]c23)CCCC4)cc1	/	0%	8%	-1%
O=Cc1cn(CCC(=O)O)nc1-c1cccc(Br)c1	-4%	-3%	6%	-2%
CC(=O)NC(c1ccccc1)c1nc(-c2ccc3ccccc3c2)cs1 (configuration not stated)	14%	2%	?	-3%
CN(CC(=O)NC(=O)NCc1ccccc1)Cc1ccc(Cl)cc1	8%	-2%	?	i
Clc1ccc(/C=N\Nc2ccccc2)cc1	-5%	-16%	4µM*	-1%
CCOc1ncccc1C(=O)OCc1ccc(C(=O)OC)cc1	11µM*	?	7%	-53%
COc1cccc(CN(C)C(=O)c2cc(COc3ccc4ncccc4c3)on2)c1	18%	-20%	-33%	-31%
CCC(=O)Nc1nc(CC(=O)Nc2ccccc2OC)cs1	-2%	1%	19%	i
O=C1OC(CN(Cc2ccccc2)Cc2ccccc2)CN1N=Cc1ccc([N+](=O)[O-])o1 (configuration not stated)	13%	-6%	?	-57%
Cc1onc(-c2ccccc2Cl)c1C(=O)Oc1ccccc1F	/	4%	43%	-24%
CC(C)C(C(=O)NC1CCCC1)N(CC1CCCO1)C(=O)CNS(=O)(=O)c1ccc(F)cc1 (configuration not stated)	7%	-11%	-2%	-8%
CCCCCc1ccc(OCCC[n+]2ccccc2)c(CCCCC)c1	1%	?	7.9µM*	-33%
O=S(=O)(O)c1cccc2c(N=Nc3ccc(O)c4ncccc34)cccc12	-1%	11µM*	-22%	i
CCOC(=O)CC(=O)CSc1nc2c(sc(=S)n2-c2ccc(C)c(C)c2)c(=O)[nH]1	5%	-19%	8.9µM*	-32%
Cc1ccsc1C(=O)N(c1nc2ccccc2s1)c1c(C)cccc1C	-7%	0%	7.9µM*	i
O=C(Nc1cccc(Cl)c1)c1ccc2c(c1)CCN2S(=O)(=O)c1ccccc1	/	-7%	2.5µM*	-17%
CC(Sc1nc(N(C)C)nc(N2CCOCC2)n1)C(=O)Nc1ccccc1 (configuration not stated)	6%	-13%	-1%	-11%
O=C(CCCn1nnc(-c2cccnc2)n1)c1ccc(F)cc1	-1%	4%	0%	i
SMILES	GLP1R ag	GLP1R cytotox	GLP-1R inv ag	PTHR1 ag
CCC(=O)Nc1ccc(C(=O)NNC(=O)CCCCC(=O)NNC(=O)c2ccc(NC(=O)CC)cc2)cc1	-2%	-3%	-17%	-13%
Cc1ccc(-c2nc(CS(=O)CC(=O)NC(C)CCc3ccccc3)c(C)o2)cc1 (configuration not stated)	0%	-1%	8.9µM*	-14%
NS(=O)(=O)c1ccc(NC(=S)NCc2ccc(Cl)cc2)cc1	2%	-2%	4µM*	?
Cc1ccsc1/C=N/NC(=O)c1nnn(-c2nonc2N)c1CN(C)c1ccccc1	1%	1%	11µM*	-33%
COc1cccc(NC(=O)CN(C)C(=O)c2ccc(Cl)c(S(=O)(=O)N3CCCCCC3)c2)c1	16%	-5%	8.9µM*	-30%
COc1ccccc1NC(=O)NC1CC(=O)N(c2ccc3c(c2)OCCO3)C1 (configuration not stated)	1%	10%	-9%	i
COCCN(Cc1cc2ccc(C)cc2[nH]c1=O)S(=O)(=O)c1ccccc1	10%	8%	-7%	-1%
CC(=O)Nc1ccc(NC(=O)CC(C)n2ccc(C)n2)cc1 (configuration not stated)	/	0%	-3%	i
COC(=O)c1scc(-c2ccc(C)cc2)c1S(=O)(=O)Nc1cc(Cl)ccc1C	/	-4%	?	0%
C(=N\Nc1nc2ccccc2[nH]1)/c1ccc2ncccc2c1	9%	?	?	-65%
COc1ccc(C)cc1NC(=O)CCCN1C(=O)C(c2ccccc2)Oc2cccnc21 (configuration not stated)	29%	0%	10µM*	-25%
c1cc(-c2cc3nc(NC4CCCCC4)ccn3n2)ccc1OCCN1CCOCC1	-17%	?	?	-27%
O=S(=O)(Nc1cccc2c1CCCC2)c1cccc(C(F)(F)F)c1	6%	-4%	10µM*	i
FC(F)(F)c1nc2ccccc2nc1N/N=C\c1ccccc1	2%	8.9µM*	?	-5%
CC(C)C[C@H](NC(=O)N1CC(=O)Nc2ccccc21)C(=O)N[C@@H](Cc1ccccc1)C(=O)O	-2%	-13%	-9%	3%
COc1ccc(C2=NS(=O)(=O)N(C)C(C(=O)N3CCCCC3)=C2)cc1OC	-2%	3%	27%	-10%
O=C1CC(N(CCc2ccccc2)C(=S)Nc2ccccc2)C(=O)N1c1ccc(Br)cc1 (configuration not stated)	-6%	?	?	-55%
O=C(Nc1cccc2ccccc12)c1csc([C@@H]2O[C@H](CO)[C@H](O)[C@H](O)[C@H]2O)n1	0%	1%	10%	0%
S=C(NCCC(c1ccccc1)c1ccccc1)Nc1cccc(Cl)c1	-4%	?	11µM*	-17%[57.5 µM]
COc1ccccc1CNc1nc(NCC2CC2)nc2ccsc12	0%	?	?	-21%
COc1ccc(OC)c(NC(=S)N(CCc2c(C)[nH]c3ccc(C)cc23)Cc2cccs2)c1	-3%	6%	11µM*	-3%
Cc1ccc(CSCC(=O)N/N=C/c2cccc(OC3CSC3)c2)cc1	4%	7%	7%	-14%
COc1ccc(S(=O)(=O)c2c(C(=O)c3ccc(C)c(C)c3)cnc3ccc(F)cc23)cc1	/	-22%	?	i
